Compounds without any hit were thinned out: in the full panel of roughly 83,000, 20% have a hit.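 Single-concentration screen, 48 h exposure, 96-well plates. Endpoint: percent growth. Below 10 = active.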 Values without a mark were called inactive. Calls of active or inactive are those of the source.

The assay concerns MDA-MB-468 breast. The assay is described as follows: NCI-60 one-dose screen, 48 h (100 = growth as untreated, 0 = no growth, -100 = all killed). As to conditions: 10 µM unless noted.
For `COc1ccc2cc(C(=O)c3coc4ccc(O)cc34)ccc2c1`, the growth was 126%.

Turning to `O=C(Nc1cccc(-n2cc(-c3ccncc3)c(-c3ccc(Cl)c(O)c3)n2)c1)Nc1ccc(Cl)c(C(F)(F)F)c1`, the growth was -49.5% (active).

For `COc1cccc(NC(=O)NCCNc2nccc(-c3c(-c4ccc(F)cc4)nc4sccn34)n2)c1`, the growth is 94.3%.

In the case of `CCCCCN1C=C/C(=C\C(=O)N(C)c2ccc(Br)cc2)c2ccccc21`, the growth was 73.8%.

Consider `O=S(=O)(NCCCNc1nccc(-c2[nH]c(-c3ccccc3)nc2-c2ccc(F)c(O)c2)n1)c1ccc(C(F)(F)F)cc1`, for which the growth is -8.61% (active).

Turning to `CCNc1ccc2ccccc2c1N=Nc1ccc(N=Nc2ccccc2)cc1`, the growth was 104%.

With `Cc1ccc(-c2nc(/C=N/Nc3cc(C)nc4ccc(Cl)cc34)c(C)o2)cc1`, the growth is -76% (active).

In the case of `CCCCOc1nc2ccccc2cc1C1CNC(=O)c2ccccc2N1` (stereo unspecified), the growth is -1.81% (active).

Consider `CC1(O)OC(COc2ccc(Cl)cc2)COC1O` (stereo unspecified), for which the growth is 105%.

In the case of `CCn1cc(C2NC(=O)c3cc(F)ccc3N2)c2cccc(Cl)c21` (stereo unspecified), the growth is 7.04% (active).

As for `N#Cc1c(-c2ccc(Br)cc2)nc2c(N=Nc3ccc(S(N)(=O)=O)cc3)c(N)nn2c1N`, the growth is 23.6%.

For `C[n+]1cc2c3c(ccc2c2ccc4cc5c(cc4c21)OCO5)OCO3`, the growth was -93.7% (active).

Turning to `CC[C@H](CC[C@@H](C)[C@H]1CC[C@H]2[C@@H]3CC[C@@H]4CC(=O)/C(=C\c5ccncc5)C[C@]4(C)[C@H]3CC[C@]12C)C(C)C`, the growth is 105%.

With `Nc1c(Br)cc(Br)cc1-c1n[nH]c(=O)[nH]c1=O`, the growth is 104%.

`Cc1cc(O)ccc1O`: the growth is 107%.

In the case of `CC1/C=C/C=C/C=C/C=C/C=C/C=C/C=C/C(O[C@@H]2O[C@H](C)[C@H](O)[C@@H](O)[C@@H]2N)CC(O)C(C(=O)O)C(O)CC(=O)CC(O)CC(O)CC(O)CC(=O)CCCC(=O)CC(=O)OC1C(C)CC(C)C(O)CC(=O)c1ccc(N)cc1` (stereo partly specified), the growth was -89.7% (active).

As to `CC(C)SC1=NC(=C(C(=N1)NC2=ClC=CC=C2)C#N)C3=CC=CC=C3`, the growth is 43%.

As for `c1ccc(-c2nc3sc(C(c4ccccc4)c4ccccc4)nn3c2-c2ccccc2)cc1`, the growth is 96.1%.

In the case of `CNC1CCc2c(sc(NC(=O)c3ccc(C(C)(C)C)cc3)c2C(N)=O)C1` (stereo unspecified), the growth was -37.2% (active).

With `CCOC(=O)Nc1ccc(C(=O)/C=C/c2ccccc2)cc1`, the growth is 94%.

In the case of `COc1ccc(/C=N/C2=C(C#N)C(c3ccc(OC)cc3)c3ccc4ccccc4c3O2)cc1` (stereo unspecified), the growth was 38.2%.

For `COC1C(O)CC(OC2CC(OC3CC(O[C@@H]4C(=O)c5c(cc6cc(OC7CC(OC8CC(O)C(O)C(C)O8)C(O)C(C)O7)c(C)c(O)c6c5O)CC4[C@H](OC)C(=O)O)OC(C)C3O)OC(C)C2O)OC1C` (stereo partly specified), the growth was 15.8%.

As to `Nc1c(C(=O)Nc2ccncc2)sc2nc3c(cc12)C(O)CCC3` (stereo unspecified), the growth is 88.5%.

Regarding `Nc1nccc(=S)[nH]1`, the growth was 109%.

`C[C@]12CC[C@@H]3c4ccc(O)cc4CC[C@H]3[C@@H]1C[C@H](O)C2`: the growth is 73.7%.

In the case of `COc1ccc(/C=C2\CCC/C(=C\c3ccc(OC)c(OC)c3)C2=O)cc1OC`, the growth was -16.6% (active).
